Screening results (PubChem)
The entries come from a sample that favours hits as a whole.
Pf Dd2 inh: inhibitors of Plasmodium falciparum Dd2 growth. AID 1347417. P. falciparum Dd2 growth, SYBR Green, 72 h. Potency, µM (doses to about 28.9 µM), actives largely listed as inhibitors. 120,000 tested, 4.3% active; active = well fitted inhibition curve with a large enough effect; also: nearly all actives have a fitted effect of over 65% in size
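Readout: SYBR Green fluorescence, 485 nm excitation, 535 nm emission, after ~16 h lysis at 37C. Before that, Dd2-infected red cells (2.5% hematocrit) grew 72 h with compound, 29 uM top final concentration.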
Numbers stand for hits; - = inactive; [ ] = remark or other dose.

SMILES	Pf Dd2 inh
COc1cccc(C(=O)N2CCCC2c2nc(C3CCOCC3)no2)c1 (stereo not given)	-
COc1ccc2[nH]c3c(c2c1)CCN(C(=O)c1cccc(Cl)c1)C3c1ccc(F)cc1 (stereo not given)	-
Cc1cccc(NC(=O)N2CC3CC(C2)[C@H]2CCCC(=O)N2C3)c1 (stereo not given in full)	-
COc1ccc(N2CCOC3CCN(Cc4cccc(Cl)c4)CC3C2=O)cc1 (stereo not given)	-
COc1cccc(NC(=O)c2ccc3c(c2)NC(C)(COc2ccc4[nH]ccc4c2)CO3)c1 (stereo not given)	-
CCC(=O)NCCc1nc2cc(NC(=O)c3cccc(Br)c3)ccc2n1C	-
CCOC(=O)c1ccc(NC(=O)c2ccc3c(c2)N(CC)C2CCCCN2C3=O)cc1 (stereo not given)	-
COCCc1nncn1C1CCN(S(=O)(=O)c2ccc(C(F)(F)F)cc2)CC1	-
COCCC1(C(=O)O)CCCN(CCN2CCCC2=O)C1 (stereo not given)	-
CS(=O)(=O)c1cnc(NCc2ncc[nH]2)nc1C1CCCNC1 (stereo not given)	-
CN1C(=O)C2(CCN(C(=O)c3ccc(Cl)cc3)C2)c2ccccc21 (stereo not given)	-
O=C(c1cccc(Cl)c1)N1CCN(c2nc3ncccc3o2)CC1	-
COc1ccc(C(=O)N2CCCn3nc(C)c(-c4ccccc4-c4ccccc4)c32)cn1	-
CS(=O)(=O)N1CCC(OC2CCN(C(=O)Nc3ccccc3C(F)(F)F)CC2)CC1	-
COc1ccc(OC)c2nc(-c3cccc(Cl)c3)c(CN3CCC(O)CC3)cc12	-
COCCN1CCOC[C@H]2CCN(C(=O)C(C)C)C[C@H]21	-
Cc1ccc(C)c(CN2CCC(CNC(=O)c3cc4ccc5cccnc5c4[nH]3)CC2)c1	2.82µM
CCCS(=O)(=O)N1CC[C@H](c2nc(C)no2)[C@H](NC(=O)COC)C1	-[5.79 µM]
CCc1ccc(OCC2c3cc(OC)c(OC)cc3CCN2C(=O)Cc2ccc(OC)c(OC)c2)cc1 (stereo not given)	8.9µM
Cc1ncccc1C(=O)N1CCC(C(=O)N2CCCCCCNC(=O)CC2)CC1	-
COc1ccc(Cl)cc1C(=O)N1CCC2(CC1)NC(=O)N(c1ccccc1)N2	-
COc1ccccc1Cc1nc(-c2nnn3c2COC(c2ccc(C)cc2)C3)no1 (stereo not given)	7.9µM
COc1ccccc1C(=O)NC(=O)Nc1ccc(-n2nc(C(F)(F)F)cc2C(F)(F)F)cc1	11.2µM
COc1ccc(-c2nnc3n2CCN(C(=O)Nc2ccc(Cl)cc2)C3)cc1	-
CCCN1C(=O)C(CC(=O)NC(C)CC)Sc2ncccc21 (stereo not given)	-
SMILES	Pf Dd2 inh
Cc1ccc(C)c2sc(N3CCN(C(=O)c4ccco4)CC3)nc12	-
C/C=C(\C)CN1C[C@@H](NC(=O)Cn2ccnc2C)C[C@H]1C(=O)NCC	-
CC1CCc2c(sc(NC(=O)c3ccccc3)c2C(=O)Nc2ccccc2)C1 (stereo not given)	13µM
Cc1ccc(C2Cn3nnc(C(=O)N4CCC(C(=O)NCc5ccc(Cl)cc5)CC4)c3CO2)cc1 (stereo not given)	-
CC(C)N(Cc1ccccc1)C(=O)C1CCCN(c2ncnc3onc(-c4ccc(F)cc4)c23)C1 (stereo not given)	8.91µM
O=C(c1cccc(OC(F)(F)F)c1)N1CCC2(CC1)CC(O)CCO2 (stereo not given)	-
COc1ccc2nc(C[C@@H]3C[C@@H](C(C)C)[C@H](CNC(=O)CCC(=O)O)C=C3C)[nH]c2c1	-
COc1ccc(N2CC(C(=O)NCC3CC3)NC2=O)cc1 (stereo not given)	-
COc1ccccc1NC(=O)c1c(NC(=O)c2cccs2)sc2c1CCC(C(C)(C)C)C2 (stereo not given)	-
COC(=O)[C@@H]1C[C@H](NC(=O)c2cccc(-n3nnnc3C)c2)CN1C	-
COc1ccc(OCC(=O)N2CCC(Cc3nc(-c4ccc(OC)cc4)no3)CC2)cc1	11.2µM
CC(=O)NC1CC2(CCN(C(=O)Cc3c(C)noc3C)CC2)Oc2ccccc21 (stereo not given)	-
Cc1cccc(-n2nc(-c3c(C)nc4scc(CC(=O)NC(C)C)n4c3=O)cc2C)c1C	-
Cn1ncc(N2CCCC(CC(=O)NCCc3ccccc3)C2)cc1=O (stereo not given)	-
CC(=O)NCCNC(=O)C[C@@H]1CCNC[C@@H]1Cc1cc(-c2ccccc2)on1	-
COCCOCC(=O)N1Cc2ccccc2OC2(CCN(C)CC2)C1	-
Cc1nnnn1CCCN1CCC2(CCC(=O)N(CC(C)O)C2)CC1 (stereo not given)	-
Cc1noc(C)c1C(=O)NC1CCCc2c1[nH]c1c(Cl)cccc21 (stereo not given)	-
COc1cccc2cc(-c3nc(Nc4cccc(C)c4C)sc3C)c(=O)oc12	-
O=C(NCc1nnc2cc(-c3nc(C4CC4)no3)ccn12)c1ccoc1	-
COc1ccc(OC)c(CNC(=O)c2c(C)oc3ncn(CC(C)C)c(=O)c23)c1	10µM
NCc1cccc(-c2ccc3c(c2)C(=O)N2CC[C@H](NC(=O)c4cccc(F)c4)[C@H]2C(=O)N3)c1	-
Cc1cnc(CCNC(=O)C2CCCC2)n1C1CC1	-
O=C(Cc1ccsc1)N1CCC(Cc2nc(-c3ccc(F)cc3)no2)CC1	-
O=C1NC(C(=O)NCc2cc(F)ccc2F)Cn2cccc21 (stereo not given)	-
SMILES	Pf Dd2 inh
CC1=C[C@@H](CN2CCN(c3ccccn3)CC2)[C@H](C(C)C)C[C@H]1Cc1nnc(-c2ccc([N+](=O)[O-])cc2)o1	3.55µM
Cc1ccc(Cl)cc1-n1nc(-c2c(C)nc3scc(CC(=O)NCCC(C)C)n3c2=O)cc1C	7.94µM
COc1ccccc1-c1cc(-c2ccc(=O)[nH]c2)c2cncn2c1	-
O=C(NCC1CCOCC1)C1c2ccccc2C(=O)N(C2CCCCC2)C12CCCCC2 (stereo not given)	-
Cc1ccccc1NC(=O)Cn1cc(C(=O)c2ccco2)c2ccccc21	-
O=C(Nc1ccccn1)C1CN(Cc2cccnc2)CC12CCOCC2 (stereo not given)	-
O[C@H]1[C@H](NCc2ccncc2)[C@H]2CO[C@H](O2)[C@@H]1N1CCC(Cc2ccccc2)CC1	-
COc1ccc(NC(=O)c2cc3c(n2C)CCN(Cc2ccc(F)cc2)C3)cc1	2.51µM
O=C1CO[C@H]2CCN(Cc3ccc4[nH]ccc4c3)CC[C@@H]2N1Cc1ccc(O)cc1	-
COc1cc(-c2nc(-c3ccccc3)c(-c3ccc(Br)cc3)[nH]2)cc(OC)c1O	1.41µM
CCOC(=O)c1c(C)oc2ncnc(N3CCN(c4cccc(Cl)c4)CC3)c12	-
CCOC(=O)c1ccc(N2C(=O)c3n[nH]c(-c4cccs4)c3C2c2ccc(C)cc2)cc1 (stereo not given)	-
CC(C)N1CCN(C(=O)c2cc3c(n2C)CCN(Cc2ccc(F)cc2)C3)CC1	-
Cn1ccnc1CN1CCN(C(=O)c2cn(Cc3ccc(Cl)cc3)nn2)CC1	-
O=C(N[C@@H]1C[C@H](Cn2cc(C3CC3)nn2)[C@@H](O)[C@H]1O)C1CCOCC1	-
Cn1nccc1C(=O)NCC(=O)N1CCCCCNC(=O)CC1c1ccccc1 (stereo not given)	-
O=C1CCN(C(=O)C2CCN(C(=O)CCC3CCCC3)CC2)CCCCCCN1	-
Oc1cccc(CN(Cc2cn(-c3ccccc3)nn2)C2CC2)c1	-
Cc1cc(C)c(S(=O)(=O)NCCn2c(C)cnc2C2CC2)c(C)c1	11µM
CCn1ncc(N2CCCC(CC(=O)N(C)Cc3ccccc3)C2)cc1=O (stereo not given)	-
Cc1cc(NC(=O)Cn2c(-c3cccc(Cl)c3)nc(C)c(CCO)c2=O)no1	-
